Records with an inconclusive call do not appear. The source made the active and inactive calls. The call rests on the fitted dose curve; in most records, active means well fitted curve in the direction sought with a large enough effect in the repeat runs; inconclusive means weak or mixed curves; inactive means no such curve, though single readings can be large; an effect the other way counts as inactive or inconclusive.
What was measured:
[1] = A CellTox Green Cytotoxicity Assay to monitor cytotoxicity in HepG2 cells - 24 hour (AID 1224878); further: nearly all actives have a fitted effect of over 45% in size
Outline: (§1)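 HepG2 cells were seeded together with the CellTox Green dye at 600 cells/well, left 5 h at 37 C/5% CO2, then given compounds in DMSO. Fluorescence from dye bound to dead-cell DNA was read repeatedly over 40 h of treatment at 37 C.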

[2] = A CellTox Green Cytotoxicity Assay to monitor cytotoxicity in HepG2 cells - 40 hour (AID 1224879); further: nearly all actives have a fitted effect of over 40% in size
Outline: as §1

[3] = qHTS RealTime-Glo MT Cell Viability Assay in HEK293 cells - 0 hour (AID 1224880); further: nearly all actives have a fitted effect of over 45% in size; further: potency means the concentration at half of the fitted maximal effect; on activity change, negative = cytotoxicity: top concentration of the series differs between compounds
Outline: (§2)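 HEK293 cells mixed with RealTime-Glo reagents (NanoLuc plus cell-permeant prosubstrate) at 600 cells/well, preincubated 5 h at 37 C/5% CO2, then given 23 nL compound in DMSO. Nonlytic luminescence from viable cells was read at 0, 8, 16, 24, 32 and 40 h.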

[4] = A CellTox Green Cytotoxicity Assay to monitor cytotoxicity in HEK293 cells - 32 hour (AID 1224881); further: nearly all actives have a fitted effect of over 40% in size
Outline: (§3)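 HEK293 cells premixed with CellTox Green dye were seeded at 600 cells/well and left 5 h at 37 C/5% CO2 before pin transfer of 23 nL compound in DMSO. Fluorescence from dye bound to dead-cell DNA was read during 40 h treatment.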

[5] = A CellTox Green Cytotoxicity Assay to monitor cytotoxicity in HepG2 cells - 0 hour (AID 1224882); further: nearly all actives have a fitted effect of over 35% in size
Outline: as §1

[6] = A CellTox Green Cytotoxicity Assay to monitor cytotoxicity in HepG2 cells - 32 hour (AID 1224883); further: nearly all actives have a fitted effect of over 50% in size
Outline: as §1

[7] = A CellTox Green Cytotoxicity Assay to monitor cytotoxicity in HEK293 cells - 8 hour (AID 1224884); further: nearly all actives have a fitted effect of over 35% in size
Outline: as §3

[8] = qHTS RealTime-Glo MT Cell Viability Assay in HepG2 cells - 16 hour (AID 1224885); further: nearly all actives have a fitted effect of over 50% in size
Outline: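 Compound treatment began 5 h after plating HepG2 cells (600/well) with NanoLuc luciferase and prosubstrate. Plates stayed at 37 C for 40 h; luminescence was captured at six time points, 0 h through 40 h.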

[9] = qHTS RealTime-Glo MT Cell Viability Assay in HEK293 cells - 24 hour (AID 1224886); further: top concentration of the series differs between compounds; nearly all actives have a fitted effect of over 50% in size
Outline: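 Quantitative high-throughput screen of the Tox21 10K library in HEK293: cells and RealTime-Glo reagents plated together, compound added at 5 h, luminescence monitored through 40 h at 37 C.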

[10] = qHTS RealTime-Glo MT Cell Viability Assay in HEK293 cells - 8 hour (AID 1224887); further: top concentration of the series differs between compounds; nearly all actives have a fitted effect of over 50% in size
Outline: as §2
On the % scale 0 is the no-effect control and ±100 the full control effect.

CCC(C(=O)OCCN1CCOC(c2ccccc2)C1C)c1ccccc1 (centres undefined)
inactive: Potency [1] | Potency [2] | Potency [3] | Potency [4] | Potency [5] | Potency [6] | Potency [7] | outcome [8]

CC(C)(CO)C(O)C(=O)NCCCO (centres undefined)
inactive: Potency [1] | Potency [2] | Potency [3] | Potency [4] | Potency [5] | Potency [6] | Potency [7] | outcome [8] | Potency [9] | Potency [10]

CSc1cnccn1
inactive: Potency [1] | Potency [2] | Potency [3] | Potency [4] | Potency [5] | Potency [6] | Potency [7] | outcome [8] | Potency [9] | Potency [10]

O=C(O)[C@H](O)c1ccccc1
inactive: Potency [1] | Potency [2] | Potency [3] | Potency [4] | Potency [5] | Potency [6] | Potency [7] | outcome [8] | Potency [9] | Potency [10]

CC1(C)Cc2cccc(N)c2O1
inactive: Potency [1] | Potency [2] | Potency [3] | Potency [4] | Potency [5] | Potency [6] | Potency [7] | outcome [8] | Potency [9] | Potency [10]

CC1(C)[C@H]2CC[C@](C)(C2)[C@H]1O
inactive: Potency [1] | Potency [2] | Potency [3] | Potency [4] | Potency [5] | Potency [6] | Potency [7] | outcome [8] | Potency [9] | Potency [10]

COC(=O)c1cc(Cl)cc(Cl)c1
inactive: Potency [1] | Potency [2] | Potency [3] | Potency [4] | Potency [5] | Potency [6] | Potency [7] | outcome [8] | Potency [9] | Potency [10]

CCCCCCCCCCCCCCCCCCOCCO
inactive: cytotoxicity [1] 0.951% [at 15.8 µM] | cytotoxicity increase [2] 2.96% [at 15.8 µM] | activity change, negative = cytotoxicity [3] 18.7% [at 15.8 µM] | cytotoxicity increase [4] 8.15% [at 15.8 µM] | cytotoxicity [5] -0.0743% [at 15.8 µM] | cytotoxicity increase [6] 1.19% [at 15.8 µM] | cytotoxicity increase [7] -0.0989% [at 15.8 µM] | activity change, negative = cytotoxic [8] 1.39% [at 15.8 µM] | activity change, negative = cytotoxicity [9] -7.08% [at 15.8 µM] | activity change, negative = cytotoxicity [10] 1.44% [at 15.8 µM]

C=CCN1C[C@H](C(=O)N(CCCN(C)C)C(=O)NCC)C[C@@H]2c3cccc4[nH]cc(c34)C[C@H]21
inactive: Potency [1] | Potency [2] | Potency [3] | Potency [4] | Potency [5] | Potency [6] | Potency [7] | outcome [8] | Potency [9] | Potency [10]

CC(C)c1ccc(C=O)cc1
inactive: Potency [1] | Potency [2] | Potency [3] | Potency [4] | Potency [5] | Potency [6] | Potency [7] | outcome [8] | Potency [9] | Potency [10]

ONc1ccccc1
inactive: Potency [1] | Potency [2] | Potency [3] | Potency [4] | Potency [5] | Potency [6] | Potency [7] | outcome [8] | Potency [9] | Potency [10]

O=C(Cl)c1ccccc1[N+](=O)[O-]
inactive: Potency [1] | Potency [2] | Potency [3] | Potency [4] | Potency [5] | Potency [6] | Potency [7] | outcome [8] | Potency [9] | Potency [10]

O=C(O)CNC(=O)CNC(=O)CNC(=O)CSC(=O)c1ccccc1
inactive: Potency [1] | Potency [2] | Potency [3] | Potency [4] | Potency [5] | Potency [6] | Potency [7] | outcome [8] | Potency [9] | Potency [10]

O=C(CCCCC(=O)Nc1c(I)cc(I)c(C(=O)O)c1I)Nc1c(I)cc(I)c(C(=O)O)c1I
inactive: Potency [1] | Potency [2] | Potency [3] | Potency [4] | Potency [5] | Potency [6] | Potency [7] | outcome [8] | Potency [9] | Potency [10]

C[C@]12CCC(=O)C=C1CC[C@H]1[C@@H]3CC[C@](O)(C(=O)CO)[C@@]3(C)C[C@H](O)[C@@]12F
active: Potency [3] 9.52 µM
inactive: Potency [1] | Potency [2] | Potency [4] | Potency [5] | Potency [6] | Potency [7] | outcome [8] | Potency [9] | Potency [10]

CC(C)[C@H]1CC[C@H](C)C[C@@H]1O
inactive: Potency [1] | Potency [2] | Potency [3] | Potency [4] | Potency [5] | Potency [6] | Potency [7] | outcome [8] | Potency [9] | Potency [10]

C=CCSSCCC
inactive: Potency [1] | Potency [2] | Potency [3] | Potency [4] | Potency [5] | Potency [6] | Potency [7] | outcome [8]

Cc1cc(-c2ccccc2)nnc1NCCN1CCOCC1
inactive: Potency [1] | Potency [2] | Potency [3] | Potency [4] | Potency [5] | Potency [6] | Potency [7] | outcome [8] | Potency [9] | Potency [10]

COc1nc(N)nc2nc[nH]c12
inactive: Potency [1] | Potency [2] | Potency [3] | Potency [4] | Potency [5] | Potency [6] | Potency [7] | outcome [8]

CC(=O)O[C@H]1C[C@@H]2CC[C@@]1(C)C2(C)C
inactive: Potency [1] | Potency [2] | Potency [3] | Potency [4] | Potency [5] | Potency [6] | Potency [7] | outcome [8] | Potency [9] | Potency [10]

CCOc1cccc(N)c1
inactive: Potency [1] | Potency [2] | Potency [3] | Potency [4] | Potency [5] | Potency [6] | Potency [7] | outcome [8] | Potency [9] | Potency [10]
